A selection: hits, their analogues and other compounds. The true share with any hit is near 3.2%.
PMP22 txn: PMP22 gene transcription modulation; S16 Pmp22-F2sN Schwann cells, FLuc/NLuc coincidence luminescence, 24 h; Potency, µM (top dose mostly 57.5 µM), inactives show at the highest dose activity change, negative = inhibition, hits mostly inhibitors; 43,000 tested, 2% active; active means clear falling dose curves in both reporters; inconclusive means both reporters move, but less clearly or upward; inactive means either reporter flat; the % is the NLuc reporter signal; further: potency means the concentration at half of the fitted maximal effect; on the % scale 0 is the no-effect control and ±100 the full control effect
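Rat S16 Pmp22-F2sN cells, 500-1,000/well in phenol red-free DMEM + 10% FBS, compound-treated 24 h (37C, 5% CO2). Luminescence: FLuc read, Stop&Glo added, NLuc read.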
pS6 MEF inh: inhibitors of mTORC1 signaling in Tsc2-/- p53-/- MEF cells; 44,000 tested, 0.78% active; AID 493208; Potency, µM (doses to about 38.3 µM), for the others: at the top dose activity change, negative = inhibition, actives largely listed as inhibitors; Tsc2-/- p53-/- MEF, phospho-rpS6 immunofluorescence/PI, 24 h;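 further: potency means the concentration at half of the fitted maximal effect; plate controls were DMSO for no effect and rapamycin for full effect; nearly all actives have a fitted effect of over 50% in size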
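Readout is phospho-S6 Alexa 488 signal normalized to PI per well, reported as % active cells with thresholds set from rapamycin (7.5 nM) and DMSO controls. Cells: Tsc2-/-, p53-/- MEFs, 24 hrs compound at 37 C; PI cell number serves as viability.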
S16 viability: S16 Schwann cell cytotoxicity. 43,000 tested, 0.48% active. Potency, µM (titrated, usually from 57.5 µM), for the others: at the highest dose activity change, negative = cytotoxicity, hits mostly cytotoxic. S16 Pmp22-F2sN Schwann cells (luciferase reporters placed in the Pmp22 gene) viability, CellTiter-Glo, 24 h; further: potency means the concentration at half of the fitted maximal effect; on the % scale 0 is the no-effect control and ±100 the full control effect; nearly all actives have a fitted effect of over 65% in size
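CellTiter-Glo counter-screen, qHTS, 1536-well. Cells: S16(c9) Pmp22-F2sN, 500-1,000/well in DMEM + 10% FBS. Cpd 23 nL pin transfer, 24 h, 37C/5% CO2. Read: luminescence, CCD imager.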
p53null 32C kill: kills p53 null cells at the permissive temperature; 55,000 tested, 0.62% active; AID 903; Potency, µM (highest dose often 46.1 µM), inactives show top-dose activity change, negative = cytotoxicity, hits mostly cytotoxic; H1299-neo p53 null cells, ATP luminescence, 24 h, 32C;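 further: potency means the concentration at half of the fitted maximal effect; 0% = DMSO only and -100% = full killing by 100 µM tamoxifen; nearly all actives have a fitted effect of over 55% in size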
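H1299-neo, 600 cells/well; overnight 37C; cpd up to 46 uM, 24 h at 32C; ATPlite luminescence after 20 min RT; normalized to DMSO (0%) and tamoxifen 100 uM (100% kill); Hill-fit AC50.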
p53null 39C kill: kills p53 null cells at the nonpermissive temperature. Potency, µM (titrated, usually from 46.1 µM), inactives show at the highest dose activity, negative = cell killing, hits mostly cytotoxic. 55,000 tested, 0.97% active. AID 904. H1299 p53-null (neo) cells, 39C, ATPlite viability, 24 h;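 further: potency means the concentration at half of the fitted maximal effect; 0% = DMSO only and -100% = full killing by 100 µM tamoxifen; nearly all actives have a fitted effect of over 50% in size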
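H1299 lung cancer cells, p53-null (H1299-neo) or expressing p53 A138V (H1299-p53A138V), were plated overnight at 37C, then exposed to compounds at up to 46 uM for 24 hr at 39C. Viability was read by ATP-based luminescence.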
NLuc sat counter: inhibits NanoLuc at saturating substrate, PMP22 counter-screen; shares compounds with PMP22 txn; Secreted NLuc enzyme (filtered S16 cell medium), Nano-Glo luminescence; Potency, µM (titrated, usually from 57.5 µM), without a hit: at the highest dose activity change, negative = inhibition, hits mostly inhibitors; 690 tested, 4% active; further: potency means the concentration at half of the fitted maximal effect; on the % scale 0 is the no-effect control and ±100 the full control effect
NLuc Km ctr: counter-screen for PMP22 expression modulators: NanoLuc inhibition at Km. shares compounds with PMP22 txn. secreted NLuc enzyme, coelenterazine luminescence, Km conditions. Potency, µM (top dose mostly 57.5 µM), for inactives: at the highest dose activity change, negative = inhibition, usual class: inhibitors. 690 tested, 5% active; further: potency means the concentration at half of the fitted maximal effect; on the % scale 0 is the no-effect control and ±100 the full control effect
FLuc ctr PMP22: counter-screen for PMP22 expression modulators: firefly luciferase inhibition | shares compounds with PMP22 txn | purified P. pyralis FLuc, luminescence, 10 min | Potency, µM (top dose mostly 57.5 µM), without a hit: at the top dose activity, negative = inhibition, most hits filed as inhibitors | 690 tested, under 10 active | AID 1508640; further: % of control where 0% means no effect
Target sequence (P08659 whole entry, looked up): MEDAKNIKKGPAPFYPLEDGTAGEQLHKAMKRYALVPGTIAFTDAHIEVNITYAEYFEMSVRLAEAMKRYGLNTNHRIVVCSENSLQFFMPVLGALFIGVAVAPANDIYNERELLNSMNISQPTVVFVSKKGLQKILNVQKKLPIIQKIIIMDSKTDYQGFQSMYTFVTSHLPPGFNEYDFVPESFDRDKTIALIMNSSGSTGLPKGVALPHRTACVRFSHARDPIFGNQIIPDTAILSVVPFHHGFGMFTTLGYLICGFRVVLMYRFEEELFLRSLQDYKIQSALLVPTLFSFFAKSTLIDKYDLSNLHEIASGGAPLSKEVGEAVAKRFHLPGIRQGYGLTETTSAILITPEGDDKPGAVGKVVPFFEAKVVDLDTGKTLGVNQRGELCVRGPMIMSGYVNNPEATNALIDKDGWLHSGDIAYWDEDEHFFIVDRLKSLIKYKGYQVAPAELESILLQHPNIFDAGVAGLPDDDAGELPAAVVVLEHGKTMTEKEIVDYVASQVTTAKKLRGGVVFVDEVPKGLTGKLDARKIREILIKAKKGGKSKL
S16 viab conf: S16 Schwann cell cytotoxicity, confirmatory; AID 1508641; S16 Schwann cells viability, CellTiter-Glo ATP luminescence, 24 h; 690 tested, 7% active; Potency, µM (series often up to 57.5 µM), for the others: top-dose activity change, negative = viability loss, hits mostly cytotoxic; shares compounds with PMP22 txn; further: potency means the concentration at half of the fitted maximal effect; on the % scale 0 is the no-effect control and ±100 the full control effect
PMP22 txn cnf: confirmation of modulators of PMP22 gene transcription in S16 cells | 690 tested, 22% active | shares compounds with PMP22 txn | S16 Schwann cells Pmp22-F2sN, dual luciferase, 24 h | Potency, µM (top dose mostly 57.5 µM), without a hit: at the top dose activity change, negative = inhibition, actives largely listed as inhibitors; active means clear falling dose curves in both reporters; inconclusive means both reporters move, but less clearly or upward; inactive means either reporter flat; the % is the FLuc reporter signal; further: potency means the concentration at half of the fitted maximal effect
Starred values were filed as active, the others as inactive; u = inconclusive; x = not tested or not shown. Unless noted, the call rests on the fitted dose curve; in most records, active means well fitted curve in the direction sought with a large enough effect; inconclusive means small, poorly fitted or top-dose-only effect, or another doubt; inactive means no such curve, though single readings can be large; an effect the other way counts as inactive or inconclusive.

SMILES	PMP22 txn	pS6 MEF inh	S16 viability	p53null 32C kill	p53null 39C kill	NLuc sat counter	NLuc Km ctr	FLuc ctr PMP22	S16 viab conf	PMP22 txn cnf
CC1CCN(C(=O)CCS(=O)(=O)c2cc3c(cc2Cl)NC(=O)CO3)CC1	-54.9%	-4.9%	13.1%	1.5%	7.5%	-12.3%	3.0%	-17.0%	-6.3%	-27.1%
COc1ccccc1NC(CC(=O)c1ccccc1)C(=O)OCC(=O)c1ccc(C)c(C)c1 (stereo not given)	x	x	x	17.8µM*	x	x	x	x	x	x
Cc1ccccc1NC(=O)Cn1c(=O)n(Cc2ccc3c(c2)OCO3)c(=O)c2ccc(C(=O)NC3CCCCC3)cc21	10.6µM*	4.3%	u	11.0%	-0.9%	-3.3%	1.9%	7.4%	24.3µM*	14.5µM*
COc1ccccc1N1CCN(c2ncnc3c2cnn3-c2cc(Cl)ccc2C)CC1	8.43µM*	2.6%	u	u	4.8%	u	u	2.8%	u	u
Cc1ccc(C)c(Nc2nn3c(=O)c4ccc(C(=O)NCCc5ccccc5)cc4nc3s2)c1	13.3µM*	1.4%	16.8%	-8.9%	-15.5%	u	-1.7%	-0.9%	19.3µM*	10.9µM*
COc1cc(NC(=O)N2CCC(CN3CCOCC3)CC2)cc(OC)c1OC	-46.4%	-7.6%	14.1%	-8.8%	-4.6%	-7.0%	0.8%	-6.5%	1.8%	7.1%
CC1CCc2c(cc(-c3ccccc3)n2-c2ccc(C(=O)NC(C)C)cc2)C1 (stereo not given)	13.4µM*	-14.2%	13.4%	49.7%	-22.6%	-13.0%	-3.8%	-15.5%	6.5%	u
COc1ccc(N2CCN(c3c4c(nc5nncn35)CCC4)CC2)cc1	13.4µM*	u	-25.6%	-3.8%	-13.6%	u	0.0%	-7.6%	-8.3%	u
COC(=O)c1ccc(NC(=O)Cn2cnc3c2c(=O)n(C)c(=O)n3C)cc1	-30.7%	-3.4%	1.6%	2.7%	-6.1%	x	x	x	x	x
CCOc1ccc(-n2nc3ccc(NC(=O)Cc4ccccc4)cc3n2)cc1	5.04µM*	2.2%	u	-7.1%	27.9%	-5.0%	1.1%	u	3.5%	-2.4%
Cc1cccc(CCNC(=O)c2ccc3c(c2)nc2n3CCOC2)c1	12.9%	-15.5%	25.2%	u	u	x	x	x	x	x
Cc1ccc(NC(=O)Cn2cc(C(=O)C3CCCCC3)c3ccccc32)c(C)c1	u	1.0%	-26.7%	9.3%	-13.7%	x	x	x	x	x
Cc1cccc(NC(=O)Cn2c(=O)n(Cc3ccc(C(=O)NCc4ccc5c(c4)OCO5)cc3)c(=O)c3ccccc32)c1	u	7.5%	9.3%	1.6%	10.0%	x	x	x	x	x
CCCCN1C(=O)C(O)(CC(=O)c2ccc(C)cc2C)c2cc(Br)ccc21 (stereo not given)	u	u	u	49.5%	u	x	x	x	x	x
COc1ccccc1NC(=O)c1nc(SCc2ccc(F)cc2)ncc1Cl	-26.7%	0.0%	11.1%	-7.8%	-3.2%	x	x	x	x	x
Cn1c(=O)oc2cc(S(=O)(=O)N3CCC(C(=O)N4CCN(c5cccc(Cl)c5)CC4)CC3)ccc21	u	-16.5%	u	34.1%	13.0%	x	x	x	x	x
Cc1ccc(NC(=O)/C(C#N)=C/c2cc(C)n(-c3ccc(Br)cc3)c2C)cc1C	11.9µM*	3.2%	-9.9%	-0.7%	-2.0%	0.2%	-2.3%	-2.1%	7.7%	u
O=S(=O)(Nc1ccc(Br)cc1)c1ccc2nc(-c3ccccc3)[nH]c2c1	u	11.7%	-29.6%	-0.9%	u	x	x	x	x	x
Cc1ccc(NC(=O)C(=O)NCC(c2cccnc2)N2CCc3ccccc32)cc1Cl (stereo not given)	u	-9.6%	-29.8%	3.3%	-11.4%	x	x	x	x	x
COc1ccc(-n2cc(-c3ccc4c(c3)OCO4)n(CC(=O)Nc3cccc(C)c3C)c2=O)c(OC)c1	-5.5%	-14.6%	u	-3.0%	u	x	x	x	x	x
CCc1ccccc1NC(=O)c1cc2c(Cl)nc3ccccc3c2s1	10.1µM*	-0.8%	16.1%	-2.4%	12.5%	-16.9%	u	-0.6%	2.7%	5.1%
Cc1ccc(-n2ncc3c(N4CCN(c5ccc(F)cc5)CC4)ncnc32)cc1	5.2%	9.4%	-0.2%	-5.9%	-5.4%	x	x	x	x	x
COc1cc(-c2nc(Cn3nnc(C(=O)Nc4cc(C)cc(C)c4)c3C)c(C)o2)cc(OC)c1OC	u	-11.5%	5.5%	20.2%	17.8%	4.85µM*	3.85µM*	-8.5%	-1.7%	u
COc1ccc(NS(=O)(=O)c2ccc3[nH]c4c(c3c2)CCCC4)cc1OC	14.1µM*	-17.1%	-10.2%	-8.3%	11.9%	-6.1%	u	2.2%	u	u
Cc1cccc(N2CCN(CCCNC(=O)Cn3ncc4c([nH]c5ccccc54)c3=O)CC2C)c1 (stereo not given)	u	-8.6%	2.8%	1.1%	7.5%	x	x	x	x	x
Cc1ccc(S(=O)Cc2nc(-c3ccc(C(=O)NC(C)c4ccccc4)cc3)oc2C)cc1 (stereo not given)	u	-5.7%	0.7%	2.6%	20.0%	x	x	x	x	x
COc1ccc(NC(=O)c2c(NCc3ccc(C)o3)sc3c2CCCCC3)c(OC)c1	14.1µM*	u	-25.0%	25.4%	24.6%	u	u	-23.2%	6.9%	u
O=C(Nc1nccs1)c1csc2c1CCCC2	x	x	x	-1.5%	-6.7%	x	x	x	x	x
Cc1ccc(-n2c(=O)c3ccc(C(=O)NCc4ccccc4Cl)cc3n(Cc3ccccc3F)c2=O)cc1	-0.4%	-0.9%	-4.2%	5.3%	-2.8%	x	x	x	x	x
COc1ccccc1N1CCN(S(=O)(=O)c2ccc(F)c(C(=O)Nc3ccc(Cl)cc3C(F)(F)F)c2)CC1	u	1.3%	u	8.1%	-2.7%	x	x	x	x	x
